Measured values from the supplement of paper PMC10849652.
The full data set covers some 8,800 targets. This sample favours those with a hit. About 0.5% of all pairs of compound and target were hits.

Key:
Test in all cases: log2 fold change, soluble protein after heating vs DMSO (PISA); higher = thermal stabilisation; K562 lysate, 10 uM; active = over 0.2 and 3.5 SD of the protein, either way, in both replicates (recomputed)
[1] = compound: CN1CC[C@H](c2c(O)cc(O)c3c(=O)cc(-c4ccccc4Cl)oc23)[C@H](O)C1 [alvocidib]
Outline: (§1)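 K562 pellets were dounce-homogenised in PBS pH 7.4 with 1 mM MgCl2, and the crude extract at 1 mg/mL protein was treated with 10 μM compound for 30 min. Aliquots were heated for 3 min across 48°C-58°C, pooled, and brought to 0.5% NP-40 at 4°C; soluble protein was the supernatant after 21,000xg for 90 min. Soluble protein was quantified by TMTpro 16plex LC-MS/MS with channel sums equalised, and reported as log2 fold change in thermal stability against DMSO controls, with values from duplicates.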

[2] = compound: CN1CCc2c(c3ccccc3n2Cc2ccc(C(=O)NO)cc2)C1 [Tubastatin A]
Outline: as §1

[3] = compound: CNC(=O)C1=CC=CC=C1NC2=NC(=NC=C2Cl)NC3=C(C=C(C=C3)N4CCOCC4)OC
Outline: as §1

[4] = compound: CNC(=O)c1ccc(Nc2ncc(C(F)(F)F)c(NCc3nccnc3N(C)S(C)(=O)=O)n2)cc1 [defactinib]
Outline: as §1

[5] = compound: CNc1nc(-c2ccc3c(N)n[nH]c3c2)cc(N2C[C@@H](C(=O)NC3CCCCC3)CC[C@H]2C)n1
Outline: as §1

[6] = compound: COC(=O)N[C@@H](C)CNc1nccc(-c2cn(C(C)C)nc2-c2cc(Cl)cc(NS(C)(=O)=O)c2F)n1 [encorafenib]
Outline: as §1

[7] = compound: COC(=O)[C@H](CCSC)NC(=O)C1=C(C=C(C=C1)NC[C@H](CS)N)C2=CC=CC=C2
Outline: as §1

[8] = compound: COc1cc(Nc2ncc3c(n2)-c2ccc(Cl)cc2C(c2c(F)cccc2OC)=NC3)ccc1C(=O)O [alisertib]
Outline: as §1

[9] = compound: COc1cc2ncnc(Nc3ccc(F)c(Cl)c3)c2cc1OCCCN1CCOCC1 [gefitinib]
Outline: as §1

[10] = compound: C[C@@H](Oc1cc(-c2cnn(C3CCNCC3)c2)cnc1N)c1c(Cl)ccc(F)c1Cl [crizotinib]
Outline: as §1

[11] = compound: C[C@H](C1=CC=C(C=C1)C(=O)NC2=C3C=CNC3=NC=C2)N
Outline: as §1

[12] = compound: C[C@H](Nc1ncnc2nc[nH]c12)c1cc2cccc(Cl)c2c(=O)n1-c1ccccc1 [duvelisib]
Outline: as §1

[13] = compound: Cc1cc(Nc2cc(CN3CCOCC3)c3nc(C)c(Cc4ccc(Cl)cc4F)n3n2)n[nH]1 [gandotinib]
Outline: as §1

[14] = compound: Cc1cc(Nc2cc(N3CCN(C)CC3)nc(Sc3ccc(NC(=O)C4CC4)cc3)n2)n[nH]1 [tozasertib]
Outline: as §1

[15] = compound: Cc1ccc(-n2nc(C(C)(C)C)cc2NC(=O)Nc2ccc(OCCN3CCOCC3)c3ccccc23)cc1 [doramapimod]
Outline: as §1

[16] = compound: Cc1cccc(CC(=O)N2CCc3c2ccc(-c2cn(C)c4ncnc(N)c24)c3F)n1
Outline: as §1

[17] = compound: COc1cc2nc(-c3cc(F)ccc3O)nc(N[C@@H]3CNC[C@H]3C(C)(C)O)c2cc1OC
Outline: as §1

[18] = compound: CS(=O)(=O)CCNCc1ccc(-c2ccc3ncnc(Nc4ccc(OCc5cccc(F)c5)c(Cl)c4)c3c2)o1 [lapatinib]
Outline: as §1

[19] = compound: Cc1ccc(NC(=O)c2ccc(CN3CC[C@H](N(C)C)C3)c(C(F)(F)F)c2)cc1Nc1nccc(-c2cncnc2)n1 [bafetinib]
Outline: as §1

Measured: log2 fold change

CORO7 (UniProt P57737)
UniProt P57737, sequence (P57737 whole entry, looked up): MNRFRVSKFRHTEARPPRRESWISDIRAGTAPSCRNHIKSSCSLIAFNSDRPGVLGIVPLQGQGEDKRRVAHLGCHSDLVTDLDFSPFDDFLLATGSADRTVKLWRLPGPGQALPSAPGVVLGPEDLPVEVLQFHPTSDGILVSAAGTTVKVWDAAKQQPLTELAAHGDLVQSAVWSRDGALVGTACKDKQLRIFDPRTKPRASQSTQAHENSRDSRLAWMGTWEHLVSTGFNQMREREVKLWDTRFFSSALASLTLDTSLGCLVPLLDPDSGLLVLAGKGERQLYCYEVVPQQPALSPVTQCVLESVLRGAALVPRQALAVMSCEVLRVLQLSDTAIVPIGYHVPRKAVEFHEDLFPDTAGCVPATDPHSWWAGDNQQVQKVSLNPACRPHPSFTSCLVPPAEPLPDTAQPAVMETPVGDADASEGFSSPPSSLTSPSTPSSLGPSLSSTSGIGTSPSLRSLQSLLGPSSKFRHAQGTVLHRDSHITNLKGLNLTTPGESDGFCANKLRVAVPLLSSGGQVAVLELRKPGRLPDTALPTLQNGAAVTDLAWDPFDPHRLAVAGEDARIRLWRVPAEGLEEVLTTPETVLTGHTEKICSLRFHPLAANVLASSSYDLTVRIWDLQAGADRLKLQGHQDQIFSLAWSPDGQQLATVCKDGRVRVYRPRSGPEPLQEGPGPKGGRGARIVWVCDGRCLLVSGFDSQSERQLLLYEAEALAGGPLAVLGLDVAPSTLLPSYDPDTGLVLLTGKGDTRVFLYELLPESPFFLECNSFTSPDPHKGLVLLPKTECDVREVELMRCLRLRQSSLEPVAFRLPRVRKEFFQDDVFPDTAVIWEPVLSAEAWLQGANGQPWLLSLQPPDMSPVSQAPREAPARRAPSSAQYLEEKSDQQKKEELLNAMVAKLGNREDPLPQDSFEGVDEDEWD
inactive: [1] 0.001 | [2] 0.011 | [3] -0.092 | [4] 0.191 | [5] -0.05 | [6] -0.081 | [7] 0.061 | [8] 0.259 | [9] -0.062 | [10] -0.004 | [11] -0.139 | [12] -0.084 | [13] 0 | [14] 0.092 | [15] 0.016 | [16] -0.335

CLPB isoform 2 (UniProt Q9H078)
UniProt Q9H078, sequence (Q9H078 whole entry, looked up): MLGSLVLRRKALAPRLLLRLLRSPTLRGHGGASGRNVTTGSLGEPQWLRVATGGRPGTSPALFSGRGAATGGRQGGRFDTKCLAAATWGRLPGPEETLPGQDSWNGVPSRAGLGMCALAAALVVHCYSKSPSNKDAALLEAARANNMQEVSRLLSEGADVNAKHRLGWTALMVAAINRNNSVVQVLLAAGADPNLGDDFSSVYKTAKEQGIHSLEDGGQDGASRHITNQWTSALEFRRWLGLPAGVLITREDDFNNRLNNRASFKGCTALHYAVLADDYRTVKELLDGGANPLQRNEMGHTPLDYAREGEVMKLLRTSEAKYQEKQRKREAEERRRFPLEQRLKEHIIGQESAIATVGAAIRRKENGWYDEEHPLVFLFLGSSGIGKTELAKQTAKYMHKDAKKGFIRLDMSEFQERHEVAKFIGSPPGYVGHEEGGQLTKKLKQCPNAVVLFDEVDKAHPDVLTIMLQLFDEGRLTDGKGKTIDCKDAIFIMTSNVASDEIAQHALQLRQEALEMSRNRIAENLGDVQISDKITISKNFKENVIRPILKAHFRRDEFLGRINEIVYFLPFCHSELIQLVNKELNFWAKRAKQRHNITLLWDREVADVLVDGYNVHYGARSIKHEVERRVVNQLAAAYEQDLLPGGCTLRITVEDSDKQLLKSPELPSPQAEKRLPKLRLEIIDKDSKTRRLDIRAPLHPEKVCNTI
inactive: [1] 0.065 | [2] -0.075 | [3] 0.031 | [4] 0.086 | [5] -0.049 | [6] 0.025 | [7] -0.053 | [8] 0.001 | [17] -0.036 | [9] 0.034 | [18] -0.034 | [10] -0.03 | [11] 0.024 | [12] -0.015 | [13] -0.093 | [14] 0.046 | [15] -0.01 | [19] -0.072 | [16] 0.039

CUX1 isoform 2 (UniProt Q13948)
UniProt Q13948, sequence (Q13948 whole entry, looked up): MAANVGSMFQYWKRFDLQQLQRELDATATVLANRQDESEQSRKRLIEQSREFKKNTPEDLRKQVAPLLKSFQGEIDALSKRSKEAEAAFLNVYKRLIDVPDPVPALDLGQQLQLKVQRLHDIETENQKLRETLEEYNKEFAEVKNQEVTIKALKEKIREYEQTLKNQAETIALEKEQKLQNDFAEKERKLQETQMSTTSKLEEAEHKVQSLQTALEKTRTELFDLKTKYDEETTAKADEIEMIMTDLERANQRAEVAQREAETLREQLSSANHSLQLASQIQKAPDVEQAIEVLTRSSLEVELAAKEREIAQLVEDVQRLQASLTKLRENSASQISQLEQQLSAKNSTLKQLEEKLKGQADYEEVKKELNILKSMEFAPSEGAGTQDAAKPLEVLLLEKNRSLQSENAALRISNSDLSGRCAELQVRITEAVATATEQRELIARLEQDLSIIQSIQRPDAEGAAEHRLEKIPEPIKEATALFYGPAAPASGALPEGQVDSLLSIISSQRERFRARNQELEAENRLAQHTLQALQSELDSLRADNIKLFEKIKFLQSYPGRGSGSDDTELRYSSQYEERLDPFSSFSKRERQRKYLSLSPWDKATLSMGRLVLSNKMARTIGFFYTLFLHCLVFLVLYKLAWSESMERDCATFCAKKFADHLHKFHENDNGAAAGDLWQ
inactive: [1] -0.035 | [2] 0.016 | [3] 0.033 | [4] 0.085 | [5] -0.028 | [6] 0.067 | [7] -0.022 | [17] 0.071 | [18] -0.168 | [10] -0.073 | [11] 0.104 | [12] 0.014 | [13] 0.041 | [14] 0.057 | [15] -0.12 | [16] -0.089

CLASP1 (UniProt Q7Z460)
UniProt Q7Z460, sequence (Q7Z460 whole entry, looked up): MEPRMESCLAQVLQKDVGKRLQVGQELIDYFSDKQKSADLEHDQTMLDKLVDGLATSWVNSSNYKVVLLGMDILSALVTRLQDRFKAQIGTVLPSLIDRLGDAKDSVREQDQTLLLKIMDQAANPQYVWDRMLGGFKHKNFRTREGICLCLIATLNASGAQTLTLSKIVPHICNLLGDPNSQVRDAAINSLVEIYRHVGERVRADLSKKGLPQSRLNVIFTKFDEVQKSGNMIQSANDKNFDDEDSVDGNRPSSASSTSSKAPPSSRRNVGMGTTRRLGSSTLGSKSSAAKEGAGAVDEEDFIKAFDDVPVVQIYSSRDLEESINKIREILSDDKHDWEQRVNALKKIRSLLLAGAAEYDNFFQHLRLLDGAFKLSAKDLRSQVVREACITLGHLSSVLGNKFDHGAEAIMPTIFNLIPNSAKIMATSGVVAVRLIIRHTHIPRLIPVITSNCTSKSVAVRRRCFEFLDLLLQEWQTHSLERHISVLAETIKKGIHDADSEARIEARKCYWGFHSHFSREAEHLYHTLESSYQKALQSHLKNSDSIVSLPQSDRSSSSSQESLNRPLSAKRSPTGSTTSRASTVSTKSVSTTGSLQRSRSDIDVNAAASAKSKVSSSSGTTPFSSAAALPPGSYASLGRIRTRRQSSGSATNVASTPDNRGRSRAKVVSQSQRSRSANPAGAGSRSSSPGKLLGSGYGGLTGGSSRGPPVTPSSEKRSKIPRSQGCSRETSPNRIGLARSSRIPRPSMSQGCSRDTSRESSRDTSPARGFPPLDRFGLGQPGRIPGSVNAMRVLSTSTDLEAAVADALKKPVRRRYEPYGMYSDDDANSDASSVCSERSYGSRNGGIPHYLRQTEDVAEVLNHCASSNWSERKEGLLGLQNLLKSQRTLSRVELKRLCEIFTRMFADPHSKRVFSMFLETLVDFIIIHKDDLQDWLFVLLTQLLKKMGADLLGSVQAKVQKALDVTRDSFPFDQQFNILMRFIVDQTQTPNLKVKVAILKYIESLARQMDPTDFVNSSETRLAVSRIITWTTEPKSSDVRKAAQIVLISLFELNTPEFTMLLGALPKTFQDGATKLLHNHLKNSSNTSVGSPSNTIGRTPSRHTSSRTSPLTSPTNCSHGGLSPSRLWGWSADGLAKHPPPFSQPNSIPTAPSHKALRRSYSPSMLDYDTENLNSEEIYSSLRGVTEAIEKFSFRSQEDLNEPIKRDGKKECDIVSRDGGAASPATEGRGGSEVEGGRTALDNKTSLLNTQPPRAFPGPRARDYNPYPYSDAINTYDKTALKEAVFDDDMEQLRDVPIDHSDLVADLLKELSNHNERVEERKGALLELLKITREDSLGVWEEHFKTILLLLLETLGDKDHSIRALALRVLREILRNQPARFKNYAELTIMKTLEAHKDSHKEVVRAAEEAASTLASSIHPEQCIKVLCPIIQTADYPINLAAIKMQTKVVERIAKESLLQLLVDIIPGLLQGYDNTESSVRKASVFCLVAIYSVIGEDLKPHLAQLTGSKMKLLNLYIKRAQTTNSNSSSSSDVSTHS
inactive: [1] -0.057 | [2] -0.032 | [3] -0.005 | [4] -0.037 | [5] -0.006 | [6] 0.058 | [7] 0.009 | [8] 0.036 | [17] -0.001 | [9] 0.018 | [18] 0 | [10] -0.051 | [11] -0.09 | [12] -0.003 | [13] 0.188 | [14] 0.004 | [15] 0.03 | [19] -0.042 | [16] 0.185
